Data published in paper PMC7862700, “An all-to-all approach to the identification of sequence-specific readers for epigenetic DNA modifications on cytosine”.

Key:
Experiment in all cases: DAPPL (digital affinity profiling via proximity ligation, sequencing); 10 mM Tris-HCl pH 7.5, 50 mM NaCl, 1 mM DTT, 4% glycerol, room temperature, 30 min; GST-TFs on glutathione beads, 16-mer random dsDNA library, 0.1% formaldehyde crosslink after washing; high values mean tight binding
FEV = biological target: T1, FEV (Homo sapiens, UniProt Q99581 1-238); settings: protein: recombinant; tags: N-terminal GST; dsDNA, one strand shown
T1 sequence: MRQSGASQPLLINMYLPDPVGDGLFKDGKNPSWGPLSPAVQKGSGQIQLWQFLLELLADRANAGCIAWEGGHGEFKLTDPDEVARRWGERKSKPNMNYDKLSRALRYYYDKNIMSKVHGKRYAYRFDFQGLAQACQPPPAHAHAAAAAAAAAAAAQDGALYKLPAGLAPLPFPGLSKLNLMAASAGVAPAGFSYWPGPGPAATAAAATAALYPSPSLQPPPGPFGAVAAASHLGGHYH
In short: (§1)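 Human transcription factors were made in yeast as GST fusions, captured on glutathione beads and barcoded with DNA. With a tag-only sample included, the pool was incubated with 200 nmole of a random double-stranded 16-mer DNA library in Tris/NaCl/DTT/glycerol buffer at room temperature for 30 min, then crosslinked with 0.1% formaldehyde after washing, ligated by proximity, amplified and sequenced. For binding signal, each hexamer's read frequency for a factor is divided by its frequency for the tag-only sample.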

ETV5 = ETV5 (Homo sapiens, UniProt P41161 1-510); settings: protein: recombinant; tags: N-terminal GST; dsDNA, one strand shown
In short: as §1

HSF1 = HSF1 (Homo sapiens, UniProt Q00613 1-529); settings: protein: recombinant; tags: N-terminal GST; chain copies: 3; dsDNA, one strand shown
In short: as §1

SPIC = biological target: T2, SPIC (Homo sapiens, UniProt Q8N5J4 1-248); settings: protein: recombinant; tags: N-terminal GST; dsDNA, one strand shown
T2 sequence: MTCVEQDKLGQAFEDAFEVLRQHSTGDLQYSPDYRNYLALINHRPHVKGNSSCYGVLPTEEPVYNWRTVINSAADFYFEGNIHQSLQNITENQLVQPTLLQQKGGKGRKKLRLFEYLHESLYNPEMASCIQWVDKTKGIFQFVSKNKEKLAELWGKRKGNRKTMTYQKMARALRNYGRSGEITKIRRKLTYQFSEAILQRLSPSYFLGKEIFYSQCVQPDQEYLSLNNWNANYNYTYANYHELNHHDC
In short: as §1

ELF4 = ELF4 (Homo sapiens, UniProt Q99607 1-663); settings: protein: recombinant; tags: N-terminal GST; dsDNA, one strand shown
In short: as §1

ELK4 = biological target: T3, ELK4 (Homo sapiens, UniProt P28324-2 1-405); settings: protein: recombinant; tags: N-terminal GST; dsDNA, one strand shown
T3 sequence: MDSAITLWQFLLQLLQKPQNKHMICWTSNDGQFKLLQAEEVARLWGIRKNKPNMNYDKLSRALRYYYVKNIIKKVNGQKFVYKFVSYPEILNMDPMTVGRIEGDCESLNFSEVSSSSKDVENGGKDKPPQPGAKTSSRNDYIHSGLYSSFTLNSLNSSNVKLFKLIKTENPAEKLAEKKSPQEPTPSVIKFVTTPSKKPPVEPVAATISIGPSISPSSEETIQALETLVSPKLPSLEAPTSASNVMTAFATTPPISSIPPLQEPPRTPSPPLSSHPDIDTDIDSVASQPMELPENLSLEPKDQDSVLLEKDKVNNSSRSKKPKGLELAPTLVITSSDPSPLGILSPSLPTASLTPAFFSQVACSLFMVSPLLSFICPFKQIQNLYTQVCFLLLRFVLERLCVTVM
In short: as §1

ETV2 = biological target: T4, ETV2 (Homo sapiens, UniProt O00321 1-342); settings: protein: recombinant; tags: N-terminal GST; dsDNA, one strand shown
T4 sequence: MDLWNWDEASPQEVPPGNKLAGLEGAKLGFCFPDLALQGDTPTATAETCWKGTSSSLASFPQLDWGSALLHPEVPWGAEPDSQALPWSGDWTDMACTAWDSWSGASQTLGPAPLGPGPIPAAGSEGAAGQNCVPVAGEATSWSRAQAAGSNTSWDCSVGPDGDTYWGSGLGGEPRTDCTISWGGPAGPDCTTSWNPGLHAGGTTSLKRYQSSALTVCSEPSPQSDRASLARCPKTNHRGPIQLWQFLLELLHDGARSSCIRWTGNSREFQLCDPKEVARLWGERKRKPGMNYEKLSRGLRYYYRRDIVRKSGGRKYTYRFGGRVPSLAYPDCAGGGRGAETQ
In short: as §1

ELF3 = biological target: T5, ELF3 (Homo sapiens, UniProt P78545 1-371); settings: protein: recombinant; tags: N-terminal GST; dsDNA, one strand shown
T5 sequence: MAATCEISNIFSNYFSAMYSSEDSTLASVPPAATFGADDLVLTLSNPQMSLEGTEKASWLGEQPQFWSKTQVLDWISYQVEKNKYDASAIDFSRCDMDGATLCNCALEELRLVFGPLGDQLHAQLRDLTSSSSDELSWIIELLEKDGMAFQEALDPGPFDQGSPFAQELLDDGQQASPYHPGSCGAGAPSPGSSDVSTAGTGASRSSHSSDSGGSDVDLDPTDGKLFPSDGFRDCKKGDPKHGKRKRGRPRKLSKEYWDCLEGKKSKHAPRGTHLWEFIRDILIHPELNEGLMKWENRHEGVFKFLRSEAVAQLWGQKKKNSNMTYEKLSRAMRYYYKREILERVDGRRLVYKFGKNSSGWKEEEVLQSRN
In short: as §1

CRX = CRX (Homo sapiens, UniProt O43186 1-299); settings: protein: recombinant; tags: N-terminal GST; dsDNA, one strand shown
In short: as §1

ETV1 = ETV1 (Homo sapiens, UniProt P50549 1-477); settings: protein: recombinant; tags: N-terminal GST; dsDNA, one strand shown
In short: as §1

ERF = biological target: T6, ERF (Homo sapiens, UniProt P50548 1-548); settings: protein: recombinant; tags: N-terminal GST; dsDNA, one strand shown
T6 sequence: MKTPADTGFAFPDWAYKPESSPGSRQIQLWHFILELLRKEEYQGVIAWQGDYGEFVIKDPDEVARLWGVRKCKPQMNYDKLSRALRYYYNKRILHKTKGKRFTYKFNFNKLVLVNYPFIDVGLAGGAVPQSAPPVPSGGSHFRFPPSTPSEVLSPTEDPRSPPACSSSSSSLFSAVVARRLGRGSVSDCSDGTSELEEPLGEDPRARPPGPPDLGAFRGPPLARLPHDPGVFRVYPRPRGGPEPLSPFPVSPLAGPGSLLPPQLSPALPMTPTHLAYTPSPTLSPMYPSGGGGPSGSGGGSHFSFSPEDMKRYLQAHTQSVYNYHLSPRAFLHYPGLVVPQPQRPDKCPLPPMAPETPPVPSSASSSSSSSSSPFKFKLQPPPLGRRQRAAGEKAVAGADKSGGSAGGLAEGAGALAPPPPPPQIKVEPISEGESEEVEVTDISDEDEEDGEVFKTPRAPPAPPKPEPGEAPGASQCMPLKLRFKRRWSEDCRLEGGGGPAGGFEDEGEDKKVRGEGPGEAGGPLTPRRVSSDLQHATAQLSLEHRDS
In short: as §1

ETV3L = biological target: T7, ETV3L (Homo sapiens, UniProt Q6ZN32 1-361); settings: protein: recombinant; tags: N-terminal GST; dsDNA, one strand shown
T7 sequence: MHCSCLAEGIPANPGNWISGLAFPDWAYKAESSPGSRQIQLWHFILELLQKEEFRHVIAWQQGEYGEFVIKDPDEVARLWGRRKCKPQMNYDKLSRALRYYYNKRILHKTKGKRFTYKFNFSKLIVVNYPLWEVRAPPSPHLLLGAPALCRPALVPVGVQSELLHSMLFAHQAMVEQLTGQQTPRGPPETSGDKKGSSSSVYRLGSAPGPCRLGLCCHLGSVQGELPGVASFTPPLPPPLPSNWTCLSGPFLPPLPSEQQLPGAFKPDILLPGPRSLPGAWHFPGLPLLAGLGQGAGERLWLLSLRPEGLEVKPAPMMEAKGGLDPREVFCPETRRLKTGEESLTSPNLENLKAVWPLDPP
In short: as §1

ETS2 = biological target: T8, ETS2 (Homo sapiens, UniProt P15036 1-469); settings: protein: recombinant; tags: N-terminal GST; dsDNA, one strand shown
T8 sequence: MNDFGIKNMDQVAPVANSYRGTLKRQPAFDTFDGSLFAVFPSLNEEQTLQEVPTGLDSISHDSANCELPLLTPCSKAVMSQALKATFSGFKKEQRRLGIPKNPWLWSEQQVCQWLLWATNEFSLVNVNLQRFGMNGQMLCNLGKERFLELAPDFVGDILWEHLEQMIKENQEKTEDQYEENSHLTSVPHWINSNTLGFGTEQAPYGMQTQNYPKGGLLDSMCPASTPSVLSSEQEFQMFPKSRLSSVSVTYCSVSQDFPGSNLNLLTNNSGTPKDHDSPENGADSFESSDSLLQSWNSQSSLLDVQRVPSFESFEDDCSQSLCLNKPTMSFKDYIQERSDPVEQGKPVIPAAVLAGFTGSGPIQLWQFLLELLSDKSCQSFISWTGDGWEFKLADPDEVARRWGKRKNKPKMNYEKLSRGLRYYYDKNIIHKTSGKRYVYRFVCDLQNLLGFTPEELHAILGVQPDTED
In short: as §1

SPDEF = biological target: T9, SPDEF (Homo sapiens, UniProt O95238 1-335); settings: protein: recombinant; tags: N-terminal GST; dsDNA, one strand shown
T9 sequence: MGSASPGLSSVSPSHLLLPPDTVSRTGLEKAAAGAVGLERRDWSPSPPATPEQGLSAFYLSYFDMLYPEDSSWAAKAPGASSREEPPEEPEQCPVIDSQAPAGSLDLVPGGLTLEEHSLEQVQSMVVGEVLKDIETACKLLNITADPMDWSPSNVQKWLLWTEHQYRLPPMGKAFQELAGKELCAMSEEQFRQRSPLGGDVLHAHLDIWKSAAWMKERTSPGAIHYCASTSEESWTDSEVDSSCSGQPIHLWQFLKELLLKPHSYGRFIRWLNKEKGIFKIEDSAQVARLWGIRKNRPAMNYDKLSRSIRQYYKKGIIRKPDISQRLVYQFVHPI
In short: as §1

ETV7 = biological target: T10, ETV7 (Homo sapiens, UniProt Q9Y603 1-341); settings: protein: recombinant; tags: N-terminal GST; dsDNA, one strand shown
T10 sequence: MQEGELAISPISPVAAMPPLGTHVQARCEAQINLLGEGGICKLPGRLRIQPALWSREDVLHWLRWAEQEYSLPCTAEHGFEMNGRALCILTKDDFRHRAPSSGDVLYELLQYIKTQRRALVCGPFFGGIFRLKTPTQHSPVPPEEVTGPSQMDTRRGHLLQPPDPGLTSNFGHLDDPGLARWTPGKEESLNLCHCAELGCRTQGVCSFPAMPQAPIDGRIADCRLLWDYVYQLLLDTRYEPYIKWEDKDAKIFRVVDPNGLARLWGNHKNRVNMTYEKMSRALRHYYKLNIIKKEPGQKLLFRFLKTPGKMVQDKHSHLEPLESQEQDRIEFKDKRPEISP
In short: as §1

ELF5 = biological target: T11, ELF5 (Homo sapiens, UniProt Q9UKW6-2 1-255); settings: protein: recombinant; tags: N-terminal GST; dsDNA, one strand shown
T11 sequence: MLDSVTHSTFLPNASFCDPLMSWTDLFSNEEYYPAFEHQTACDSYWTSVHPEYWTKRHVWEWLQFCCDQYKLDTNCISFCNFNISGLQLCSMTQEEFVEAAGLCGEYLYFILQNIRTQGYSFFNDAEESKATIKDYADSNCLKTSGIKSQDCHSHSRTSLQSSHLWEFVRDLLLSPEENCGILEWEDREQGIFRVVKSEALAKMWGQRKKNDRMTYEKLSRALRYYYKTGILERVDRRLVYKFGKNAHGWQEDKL
In short: as §1

ETV3 = biological target: T12, ETV3 (Homo sapiens, UniProt P41162-2 1-143); settings: protein: recombinant; tags: N-terminal GST; dsDNA, one strand shown
T12 sequence: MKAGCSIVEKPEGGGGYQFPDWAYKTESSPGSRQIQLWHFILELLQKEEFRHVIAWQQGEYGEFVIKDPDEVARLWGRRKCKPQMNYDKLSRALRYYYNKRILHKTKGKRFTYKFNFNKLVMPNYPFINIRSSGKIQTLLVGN
In short: as §1

ETV6 = ETV6 (Homo sapiens, UniProt P41212 1-452); settings: protein: recombinant; tags: N-terminal GST; dsDNA, one strand shown
In short: as §1

Sequence of ELF4 (Q99607 whole entry): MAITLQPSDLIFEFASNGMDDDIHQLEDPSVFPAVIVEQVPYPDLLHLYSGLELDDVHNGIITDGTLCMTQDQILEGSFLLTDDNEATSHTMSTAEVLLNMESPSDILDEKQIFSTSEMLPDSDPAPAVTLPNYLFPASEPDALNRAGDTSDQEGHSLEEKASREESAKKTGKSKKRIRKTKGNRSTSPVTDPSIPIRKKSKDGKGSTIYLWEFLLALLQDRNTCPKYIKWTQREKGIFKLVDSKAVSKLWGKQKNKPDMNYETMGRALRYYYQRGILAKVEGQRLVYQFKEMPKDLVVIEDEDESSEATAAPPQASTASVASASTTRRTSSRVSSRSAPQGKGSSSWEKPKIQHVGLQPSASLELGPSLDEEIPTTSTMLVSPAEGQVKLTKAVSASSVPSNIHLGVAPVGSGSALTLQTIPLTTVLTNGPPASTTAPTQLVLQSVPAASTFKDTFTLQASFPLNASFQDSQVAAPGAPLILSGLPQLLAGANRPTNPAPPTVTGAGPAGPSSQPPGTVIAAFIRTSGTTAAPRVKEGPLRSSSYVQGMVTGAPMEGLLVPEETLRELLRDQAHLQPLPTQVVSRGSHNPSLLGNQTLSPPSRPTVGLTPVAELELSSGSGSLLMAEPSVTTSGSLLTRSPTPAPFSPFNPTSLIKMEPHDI
Sequence of HSF1 (Q00613 whole entry): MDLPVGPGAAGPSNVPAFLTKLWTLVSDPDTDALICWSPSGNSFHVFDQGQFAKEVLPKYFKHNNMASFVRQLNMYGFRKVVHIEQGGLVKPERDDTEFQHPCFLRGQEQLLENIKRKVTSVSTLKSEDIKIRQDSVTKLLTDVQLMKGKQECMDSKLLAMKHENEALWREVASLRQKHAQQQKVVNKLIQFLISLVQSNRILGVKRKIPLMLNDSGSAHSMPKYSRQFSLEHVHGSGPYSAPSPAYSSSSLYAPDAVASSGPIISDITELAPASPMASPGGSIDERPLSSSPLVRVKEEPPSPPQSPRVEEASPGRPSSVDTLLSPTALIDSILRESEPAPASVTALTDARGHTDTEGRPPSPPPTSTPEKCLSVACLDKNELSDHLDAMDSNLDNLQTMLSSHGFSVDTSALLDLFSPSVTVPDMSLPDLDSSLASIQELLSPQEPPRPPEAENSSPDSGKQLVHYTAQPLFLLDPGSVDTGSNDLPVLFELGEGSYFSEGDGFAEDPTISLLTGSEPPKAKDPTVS
Sequence of ETV5 (P41161 whole entry): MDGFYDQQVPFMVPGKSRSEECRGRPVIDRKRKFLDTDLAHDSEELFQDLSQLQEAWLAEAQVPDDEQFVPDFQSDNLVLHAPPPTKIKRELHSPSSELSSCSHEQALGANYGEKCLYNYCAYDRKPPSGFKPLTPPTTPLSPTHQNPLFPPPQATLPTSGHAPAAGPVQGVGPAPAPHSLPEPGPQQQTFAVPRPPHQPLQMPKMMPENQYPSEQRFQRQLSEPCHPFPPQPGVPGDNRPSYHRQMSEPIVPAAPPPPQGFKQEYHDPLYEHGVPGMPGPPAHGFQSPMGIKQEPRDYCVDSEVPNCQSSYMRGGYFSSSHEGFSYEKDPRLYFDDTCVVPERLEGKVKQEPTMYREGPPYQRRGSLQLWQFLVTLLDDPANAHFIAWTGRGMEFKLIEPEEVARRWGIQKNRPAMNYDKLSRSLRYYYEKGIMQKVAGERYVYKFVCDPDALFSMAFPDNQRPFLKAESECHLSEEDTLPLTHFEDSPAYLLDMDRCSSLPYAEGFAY
Sequence of CRX (O43186 whole entry): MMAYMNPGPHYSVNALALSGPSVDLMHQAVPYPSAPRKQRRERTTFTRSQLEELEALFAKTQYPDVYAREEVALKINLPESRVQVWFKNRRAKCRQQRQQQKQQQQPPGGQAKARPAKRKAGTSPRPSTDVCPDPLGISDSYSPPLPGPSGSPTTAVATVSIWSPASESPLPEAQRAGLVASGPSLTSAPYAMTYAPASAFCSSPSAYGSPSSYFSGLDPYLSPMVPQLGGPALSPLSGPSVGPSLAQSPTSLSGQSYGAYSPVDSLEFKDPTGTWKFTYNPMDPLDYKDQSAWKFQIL
Sequence of ETV6 (P41212 whole entry): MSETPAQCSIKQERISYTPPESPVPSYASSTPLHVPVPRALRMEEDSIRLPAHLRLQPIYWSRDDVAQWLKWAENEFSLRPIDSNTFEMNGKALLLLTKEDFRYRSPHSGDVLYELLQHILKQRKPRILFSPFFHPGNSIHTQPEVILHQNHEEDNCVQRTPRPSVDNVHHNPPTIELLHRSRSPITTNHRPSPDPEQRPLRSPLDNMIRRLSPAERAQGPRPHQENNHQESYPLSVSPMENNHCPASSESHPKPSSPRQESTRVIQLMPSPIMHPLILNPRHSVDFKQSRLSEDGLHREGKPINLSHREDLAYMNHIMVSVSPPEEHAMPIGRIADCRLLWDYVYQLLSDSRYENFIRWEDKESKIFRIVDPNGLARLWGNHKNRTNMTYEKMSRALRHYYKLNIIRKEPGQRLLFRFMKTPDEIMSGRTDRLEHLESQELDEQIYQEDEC
Sequence of ETV1 (P50549 whole entry): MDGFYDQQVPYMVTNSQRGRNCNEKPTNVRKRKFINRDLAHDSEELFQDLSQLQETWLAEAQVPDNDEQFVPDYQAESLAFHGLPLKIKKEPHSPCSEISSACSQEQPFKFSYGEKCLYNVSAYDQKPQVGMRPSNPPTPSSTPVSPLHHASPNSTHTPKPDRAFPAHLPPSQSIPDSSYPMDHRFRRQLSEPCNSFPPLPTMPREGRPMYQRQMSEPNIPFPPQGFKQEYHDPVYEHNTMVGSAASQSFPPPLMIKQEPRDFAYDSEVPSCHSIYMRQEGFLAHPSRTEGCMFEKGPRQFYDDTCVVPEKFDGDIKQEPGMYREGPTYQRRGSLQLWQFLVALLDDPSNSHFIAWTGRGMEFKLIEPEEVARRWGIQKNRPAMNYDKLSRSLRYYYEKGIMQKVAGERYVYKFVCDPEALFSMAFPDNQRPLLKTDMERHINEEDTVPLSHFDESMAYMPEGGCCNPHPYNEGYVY

Sequence: CCCTTA
- binding signal (FEV): 1.24 fold enrichment (6-mer frequency, TF over GST control)
- binding signal (ETV5): 1.28 fold enrichment (6-mer frequency, TF over GST control)
- binding signal (HSF1): 1.28 fold enrichment (6-mer frequency, TF over GST control)
- binding signal (SPIC): 1.31 fold enrichment (6-mer frequency, TF over GST control)
- binding signal (ELF4): 1.39 fold enrichment (6-mer frequency, TF over GST control)
- binding signal (ELK4): 1.21 fold enrichment (6-mer frequency, TF over GST control)
- binding signal (ETV2): 1.41 fold enrichment (6-mer frequency, TF over GST control)
- binding signal (ELF3): 1.29 fold enrichment (6-mer frequency, TF over GST control)
- binding signal (CRX): 1.59 fold enrichment (6-mer frequency, TF over GST control)
- binding signal (ETV1): 1.21 fold enrichment (6-mer frequency, TF over GST control)
- binding signal (ERF): 1.32 fold enrichment (6-mer frequency, TF over GST control)
- binding signal (ETV3L): 1.41 fold enrichment (6-mer frequency, TF over GST control)
- binding signal (ETS2): 1.34 fold enrichment (6-mer frequency, TF over GST control)
- binding signal (SPDEF): 1.38 fold enrichment (6-mer frequency, TF over GST control)
- binding signal (ETV7): 1.23 fold enrichment (6-mer frequency, TF over GST control)
- binding signal (ELF5): 1.2 fold enrichment (6-mer frequency, TF over GST control)
- binding signal (ETV3): 1.39 fold enrichment (6-mer frequency, TF over GST control)
- binding signal (ETV6): 1.24 fold enrichment (6-mer frequency, TF over GST control)
